CSC inhib: cancer stem cell inhibition. cancer stem cell-like cells viability, luminescence. inhibition, % at 7.5 µM. 1.1% of 300,000 active. AID 2717; in the data active = inhibition above about 75%; inconclusive = no clear call, values can overlap the other calls; tested in HMLE shEcad cells
PP5 inh: PP5 (human) phosphatase inhibition. 0.18% of 320,000 active. purified PP5c, OMFP substrate fluorescence. P53041. inhibition, % at 6.7 µM;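 active = inhibition above the campaign's mean inhibition across all tested compounds plus 3 SD, cut at about 9.5% in these data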
ALR inh: human ALR oxidase inhibition via reduced H2O2 | purified ALR, DTT oxidation, H2O2 HRP-luminol luminescence | inhibition, % (concentration not given with the values) | 3.8% of 290,000 active | AID 485317;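 active = mean replicate inhibition above about 79%, with every replicate also reaching it, limit read from the data; inconclusive = only one of the two criteria met; inactive = mean below limit and not every replicate reaching it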
Target sequence (P55789 whole entry, looked up): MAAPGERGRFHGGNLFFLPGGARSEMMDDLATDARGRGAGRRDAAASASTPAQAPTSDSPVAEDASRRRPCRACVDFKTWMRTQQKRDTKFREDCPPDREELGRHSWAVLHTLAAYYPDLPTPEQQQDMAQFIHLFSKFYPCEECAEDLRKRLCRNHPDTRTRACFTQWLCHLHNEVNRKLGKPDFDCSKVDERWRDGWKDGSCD
Calb FLC: affects C. albicans growth with fluconazole; 0.57% of 300,000 active; AID 1979; C. albicans CaCi-2 (fluconazole-resistant clinical isolate) + fluconazole, Alamar Blue growth, 48 h; growth inhibition, % (no concentration beside the values);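 active = growth inhibition above about 58% in most replicates, limit read from the data, passing the limit was not always enough; inconclusive = exactly half the replicates above a set limit; inactive = most replicates below a set limit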;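 also: all wells also contain fluconazole at 8 µg/ml as a sub-toxic cotreatment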
PP1 counter: PP1-alpha (human) inhibition in PP5 counter-screen | P62136 | AID 2235 | purified PP1alpha, OMFP fluorescence | inhibition, % at 6.7 µM | 0.9% of 320,000 active;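 active = inhibition above the mean inhibition of all tested compounds plus 3 SD, computed separately for each screening campaign, cut at about 15% in these data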
Hits are given with their value; . = inactive; ? = inconclusive; / = no result given. Only some compounds are listed: those with a hit (about 5.4% of all), similar ones and a draw of the others.

SMILES	CSC inhib	PP5 inh	ALR inh	Calb FLC	PP1 counter
Cn1cccc1C(=O)OCc1csc(-c2ccccc2)n1	.	.	96	.	.
S=c1[nH]nc(-c2ccc(Cl)cc2Cl)n1-c1ccc2c(c1)OCCO2	.	.	.	.	.
CCc1c(O)nc(SCC(=O)NC(C)(C)C)n(-c2ccccc2)c1=O	.	.	.	.	.
Cc1ccc(-c2noc(CN(C(=O)CCN3C(=O)c4ccccc4C3=O)C(C)C)n2)cc1	.	.	.	.	.
CCOc1cc(/C=C(\C#N)c2[nH]nc(N)c2C#N)ccc1O	.	.	99	.	.
COC(=O)c1ccc(NC(=O)CSc2n[nH]c(-c3ccncc3)n2)cc1	/	.	.	.	.
S=C(Nc1ccc(Cl)cc1)Nc1ccc2c(c1)OCCO2	.	/	.	81	/
O=[N+]([O-])c1cc(CSC2=NCCN2)ccc1O	/	/	/	.	/
CN(C)CCCn1c2c(c(SCC(=O)Nc3ccc4c(c3)OCO4)nc1=O)CCCC2	.	.	?	.	.
O=C(COc1ccccc1)NNc1nc2ccccc2s1	.	.	99	.	.
Cc1cc(C)nc(Sc2c(C)n[nH]c2C)n1	.	.	.	.	.
CC(=O)Nc1ccc2c(c1)OCCO2	.	.	/	.	.
S=C(NCCCNC(=S)Nc1ccccc1)Nc1ccccc1	.	.	.	.	.
CC1(C)Cc2ccccc2C(CSc2ccccc2C(=O)O)=N1	76	.	.	.	.
COC(=O)c1ccccc1NC(=S)NC(=O)c1ccc(C)cc1	.	.	.	.	.
Nn1c(SCC(=O)Nc2cccc(C(F)(F)F)c2)nncc1=O	.	.	97.4	.	.
COc1ccc(NCc2ccc([N+](=O)[O-])s2)c(OC)c1	.	.	97.9	/	.
C=CCn1c(SCC(=O)c2ccc(O)c(O)c2)nnc1-c1cccnc1	.	.	99	.	.
COc1ccc(C2CC(c3ccccc3)=NN2C(=O)c2ccc(F)cc2)cc1 (stereo not drawn)	.	.	/	.	.
O=C(Nc1cccc(-c2nc3ccccc3[nH]2)c1)c1cccc(NC(=O)c2ccco2)c1	99	.	.	.	16
CC(=O)N1[C@H](Cc2ccccc2)C=C[C@]1(C)C(=O)NCCc1c[nH]c2ccccc12	.	.	99	.	.
Cc1ccc(NC(=O)C2CCN(C(=O)c3ccc(Cl)cc3)CC2)nc1	.	.	/	.	.
CS(=O)(=O)N1CCN(C(=O)c2ccc(Br)s2)CC1	.	.	.	.	.
O=C(Nc1cccc2[nH]ncc12)NS(=O)(=O)c1ccccc1	.	.	96.9	.	.
CN(C)c1ccc(NC(=O)C2CCCN(S(=O)(=O)c3ccccc3)C2)cc1 (stereo not drawn)	.	.	99.5	.	.
SMILES	CSC inhib	PP5 inh	ALR inh	Calb FLC	PP1 counter
C=CCn1c(C)csc1=Nc1ccccc1C	/	.	99	.	.
CCOc1cc(/C=C(\C#N)C(=O)Nc2ccccn2)ccc1O	.	.	.	.	.
CCOc1ccccc1NC(=O)CSc1ccc2nnc(-c3cccnc3)n2n1	.	.	.	.	.
O=C(Nc1ccc2c(c1)OCO2)c1cc(C2CC2)on1	98.1	.	.	.	.
CCOc1cc(/C=C(\C#N)C(=O)NCC2CCCO2)ccc1O (stereo not drawn)	.	.	.	.	.
C=CCN1CCN(C(=O)c2ccc(-c3ccccc3)cc2)CC1	.	.	.	.	.
Cc1cc(C)c(OCCOCCN2CCN(C)CC2)c(Cl)c1	.	.	.	.	.
O=C(CCc1nc2ccccc2c(=O)[nH]1)NNC(=O)c1ccccc1Cl	.	.	.	/	.
Cc1cc(=O)[nH]c(SCC(=O)Nc2nnc(SCc3ccccc3)s2)n1	.	.	.	.	.
CCC(C)(C)NC(=O)C(c1ccc(C)o1)N(C(=O)c1csnn1)c1cccc(F)c1 (stereo not drawn)	.	.	.	.	.
Cn1c(Cn2c(=O)sc3ccccc32)nnc1SCc1ccc(F)cc1	.	.	/	.	.
O=S(=O)(Nc1ccc(O)cc1)c1cccc2cccnc12	.	.	101	.	.
CN(CC(=O)Nc1cccc(F)c1)C(=O)/C=C/c1cc(Br)ccc1OC(F)F	/	.	.	.	.

Screening data from PubChem BioAssay.
